According to the supplement of paper PMC6522484:
± gives the standard deviation of the averaged measurements.

Experiments:
DLD1 [1] = test: cell viability (CellTiter-Glo) relative to plate median (fraction of plate median); higher = more viable cells; details: 5 µM; treatment time 24 h; reporter: 7TFP
Outline: (§1)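 For this screen, colorectal cancer cell lines carrying stable lentiviral TCF/Wnt firefly luciferase reporters, either 7TFP or TCF4/Wnt, were seeded into 384-well plates. A day's wait of 24 h preceded addition of library compounds at a final 5 µM, which stayed on the cells for 24 h. Firefly luciferase or CellTiterGlo luminescence, read on parallel plates, was normalised to the plate median per well, and the reported value is the mean of two independent replicates.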

HCT116 = test: as above; details: 5 µM; treatment time 24 h; reporter: TCF4/Wnt
Outline: as §1

SW480 [2] = test: as above; details: 5 µM; treatment time 24 h; reporter: 7TFP
Outline: as §1

DLD1 [3] = test: TCF/Wnt firefly luciferase reporter signal relative to plate median (fraction of plate median); higher = higher Wnt reporter signal; details: 5 µM; treatment time 24 h; reporter: 7TFP
Outline: as §1

SW480 [4] = test: as above; details: 5 µM; treatment time 24 h; reporter: 7TFP
Outline: as §1

Row | SMILES | cell viability (DLD1 [1]) | cell viability (HCT116) | cell viability (SW480 [2]) | TCF/Wnt firefly luciferase reporter signal (DLD1 [3]) | TCF/Wnt firefly luciferase reporter signal (SW480 [4])
1 | CC(=O)OC1CCC2(O)CC1(C)CCC1C2CC1(C)C (stereo not given) | 1.03 ± 0.014 | 1.06 ± 0.05 | 1.05 | 0.9135 ± 0.0064 | 0.933 ± 0.057
2 | NC(=O)N/N=C/c1ccc([N+](=O)[O-])o1 | 0.894 ± 0.04 | 0.827 ± 0.13 | 0.9805 ± 0.0064 | 0.973 ± 0.11 | 1.08 ± 0.028
3 | COc1cc(/C=C/C(=O)O)cc(OC)c1OC | 0.983 ± 0.016 | 0.961 ± 0.015 | 0.903 ± 0.056 | 0.827 ± 0.072 | 0.972 ± 0.0028
4 | CO[C@@]12[C@H](COC(N)=O)C3=C(C(=O)C(C)=C(N)C3=O)N1C[C@@H]1N[C@@H]12 | 1.12 ± 0.057 | 1.01 | 1.25 ± 0.021 | 0.974 ± 0.094 | 0.843 ± 0.13
5 | Oc1cccc2nc3c(O)cccc3nc12 [1,6-Phenazinediol] | 1.12 ± 0.014 | 0.992 ± 0.069 | 1.01 | 1.12 ± 0.042 | 1.12 ± 0.12
6 | CC1(C)[C@@H](O)CC[C@]2(C)[C@H]3C(=O)C=C4[C@@H]5C[C@@](C)(C(=O)O)CC[C@]5(C)CC[C@@]4(C)[C@]3(C)CC[C@@H]12 | 1.01 ± 0.059 | 1.03 ± 0.098 | 1.05 ± 0.057 | 1.04 ± 0.22 | 1.12 ± 0.13
7 | O=c1cc(-c2ccccc2)oc2cc(O)c(O)c(O)c12 | 1.08 ± 0.021 | 1.06 ± 0.042 | 1.12 ± 0.035 | 0.927 ± 0.073 | 1.02 ± 0.037
8 | CN(C)CCOc1ccc(/C(=C(/CCCl)c2ccccc2)c2ccccc2)cc1 | 0.947 ± 0.034 | 1.02 ± 0.062 | 0.977 ± 0.047 | 0.962 ± 0.12 | 1.05 ± 0.073
9 | C[N+](C)(C)CCOP(=O)(O)OP(=O)([O-])OC[C@H]1O[C@@H](n2ccc(N)nc2=O)[C@H](O)[C@@H]1O | 0.923 ± 0.1 | 0.942 ± 0.016 | 1.01 ± 0.017 | 1.01 ± 0.096 | 1.04 ± 0.028
10 | CCN(CC)C(=O)N1CCN(C)CC1 | 0.9275 ± 0.0035 | 0.89 ± 0.079 | 1.03 ± 0.021 | 0.981 ± 0.098 | 1.09 ± 0.021
11 | NC(=O)c1cc[n+](CC2=C(C(=O)O)N3C(=O)[C@@H](NC(=O)[C@@H](c4ccccc4)S(=O)(=O)[O-])[C@H]3SC2)cc1 | 1.01 ± 0.055 | 0.983 ± 0.067 | 1.07 ± 0.085 | 0.967 ± 0.17 | 0.9605 ± 0.0078
12 | COc1cc(O)c2c(c1)C(=O)c1cc3c(c(OC)c1C2=O)[C@@H]1CCO[C@@H]1O3 [Aversin] | 1.24 ± 0.17 | 1.18 ± 0.021 | 1.12 ± 0.021 | 0.95 ± 0.059 | 1.02 ± 0.16
13 | COc1ccc(-c2coc3cc(O)ccc3c2=O)c(OC)c1 | 0.989 ± 0.016 | 1.01 ± 0.067 | 1.04 ± 0.05 | 1.035 ± 0.0071 | 1.01 ± 0.064
14 | COc1cc(OC)c(C(C)=O)c(O)c1C | 0.992 ± 0.026 | 0.977 ± 0.1 | 1.045 ± 0.0071 | 0.94 ± 0.11 | 0.885 ± 0.016
